The panel holds about 79,000 compounds, 15% with a hit somewhere; the sample as a whole holds those more often. Rule as the data show it: active = growth inhibition above about 70%; inactive = the rest.
Experiments:
[1] = NCI Yeast Anticancer Drug Screen. Data for the rad50 strain (AID 155);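 also: 0% = growth of vehicle-only cultures of the same strain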; conditions: S. cerevisiae rad50 strain growth inhibition; at 50.0 µM; hits give high values
Procedure, shortened: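 DNA repair mutant yeast, compound exposure, growth read-out; inhibition is taken relative to vehicle.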

[2] = NCI Yeast Anticancer Drug Screen. Data for the mec2-1 strain (AID 157); conditions: S. cerevisiae mec2-1 strain, at 50.0 µM, hits give high values
Procedure, shortened: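 mec2-1 yeast strain, carrying an alteration in DNA damage repair or cell cycle control, was exposed to compounds; growth inhibition was measured relative to vehicle-treated controls.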

[3] = NCI Yeast Anticancer Drug Screen. Data for the sgs1 mgt1 strain (AID 161);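 also: 0% = growth of cultures given vehicle only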; conditions: S. cerevisiae sgs1 mgt1 strain, at 50.0 µM, hits give high values
Procedure, shortened: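 Yeast cells carrying a defined DNA-repair defect were exposed to test compounds. Growth inhibition was measured relative to vehicle-treated controls.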

[4] = NCI Yeast Anticancer Drug Screen. Data for the cln2 rad14 strain (AID 165);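 also: 0% = growth equal to vehicle treated cultures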; conditions: S. cerevisiae cln2 rad14 strain, at 50.0 µM, hits give high values
Procedure, shortened: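 Yeast carrying cln2 and rad14 alterations (cell cycle control and DNA damage repair) were exposed to compounds. Growth inhibition was measured against vehicle-treated controls.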

[5] = NCI Yeast Anticancer Drug Screen. Data for the bub3 strain (AID 167); conditions: S. cerevisiae bub3 mutant strain, at 50.0 µM, hits give high values
Procedure, shortened: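 In this screen, a yeast mutant lacking normal mitotic checkpoint function is challenged with compound. Relative growth versus vehicle gives the inhibition value.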

[6] = NCI Yeast Anticancer Drug Screen. Data for the mlh1 rad18 strain (AID 175); conditions: S. cerevisiae mlh1 rad18 strain growth inhibition; at 50.0 µM; hits give high values
Procedure, shortened: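 Growth inhibition of the yeast strain was measured after compound exposure and expressed relative to vehicle-treated controls. The strain carries defined defects in DNA damage repair.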

Measured: growth inhibition

O=C(c1ccccc1)c1c[nH]c(=O)[nH]c1=O
inactive: [1] -17.1% | [2] 10.2% | [3] -3% | [4] -3.2% | [5] 0.4% | [6] -26.9%

CC(=O)CC(OC(C)=O)C1=CCC2C(CC1C)OC(=O)C2C (centres undefined)
inactive: [1] 45.8% | [2] 9.8% | [3] -22.6% | [4] -0.65% | [5] -36.5% | [6] -56.6%

CCCC(CCC)=C1C(=O)N=C(N)NC1=O
inactive: [1] -6.45% | [2] 4.9% | [3] -2.7% | [4] -9.05% | [5] -7.35% | [6] -16%

c1ccc(-c2nc(-c3ccccc3)c(-c3ccccc3)[nH]2)cc1
inactive: [1] -0.85% | [2] 28.1% | [3] 12.2% | [4] 11.2% | [5] 5.05% | [6] -36.2%

CC(N=Nc1ccccc1)/N=N/c1nn[nH]n1 (centres undefined)
inactive: [1] 23.8% | [2] -12.2% | [3] -11.6% | [4] -84% | [5] -22% | [6] -3.25%

COC(=O)Nc1nc2c(OC)c(OC)c(OC)cc2[nH]1
inactive: [1] -5.15% | [2] -6.75% | [3] -3.95% | [4] -17.9% | [5] -18.6% | [6] -17.1%

C/C(CC(O)(C(F)(F)Cl)C(F)(F)Cl)=N\NC(N)=S
inactive: [1] 29.9% | [2] -3.05% | [3] 0.1% | [4] 20.1% | [5] -0.55% | [6] 25.2%

CN(C)c1ccc(C2SCC(=O)N2NS(=O)(=O)c2cccc(C(=O)O)c2)cc1 (centres undefined)
inactive: [1] 5.05% | [2] -21.2% | [3] -10.8% | [4] 4.75% | [5] -24.6% | [6] -2.2%

OCCC1=CCC1
inactive: [1] 3.05% | [2] 20.9% | [3] -3.35% | [4] 29.6% | [5] 4.95% | [6] 5.4%

Cc1cc(O)c(C(c2ccc3c(c2)OCO3)c2c(O)cc(C)[nH]c2=O)c(=O)[nH]1
inactive: [1] 31.1% | [2] 17.2% | [3] -4.35% | [4] -1.1% | [5] 0% | [6] -34%

CCOC(=O)c1cccc(OCC)c1
inactive: [1] 6.95% | [2] 18.1% | [3] -7.65% | [4] -43% | [5] 3.5% | [6] 6.7%

COC(=O)C(C)(Cc1ccc2c(c1)nnn2C(C)=O)NC(C)=O (centres undefined)
inactive: [1] -11.4% | [2] -1.25% | [3] -4.15% | [4] -2.45% | [5] 22.6% | [6] -51.9%

CC(C)N(C=C(C#N)C#N)C(C)C
inactive: [1] 15.5% | [2] 7.5% | [3] -0.4% | [4] -57.5% | [5] 3.75% | [6] 4.6%

O=C1C(=O)N(C2CCCCC2)C(=S)N1C1CCCCC1
inactive: [1] -31.9% | [2] -30.1% | [3] -62.1% | [4] -2.5% | [5] -5.2% | [6] 12.3%

O=C1O/C(=C(/Cl)c2cccc3ccccc23)c2ccccc21
inactive: [1] -40.2% | [2] -67.8% | [3] -38.4% | [4] 9.55% | [5] -16.9% | [6] -38%

C=CC1=C(C)C2=NC1=CC1=NC(=CC3=C(C)C4=C(O)[C@H](C(=O)OC)C(=C5NC(=C2)[C@@H](C)[C@@H]5CCC(=O)O)C4=N3)C(CC)=C1C
inactive: [1] 1.65% | [2] 8.1% | [3] 31.2% | [4] 28.1% | [5] 21.1% | [6] 5.9%

FC(F)(F)c1ccc2nc[nH]c2c1
inactive: [1] 5.3% | [2] -10.2% | [3] -3.15% | [4] -10.4% | [5] 9.6% | [6] 6.95%

CC(C)/C=C(\C#N)C(=O)O
inactive: [1] -3.2% | [2] -13.5% | [3] -1.2% | [4] -0.8% | [5] -2.65% | [6] 1.3%

O=C(CCc1ccco1)CCc1ccco1
inactive: [1] 7.6% | [2] -3.35% | [3] 5.45% | [4] -9.05% | [5] -3.5% | [6] -0.6%

CC(C)(CO)C(Cl)C(=O)NCCC(=O)O (centres undefined)
inactive: [1] -6.05% | [2] -14.9% | [3] -13% | [4] -2% | [5] 15.7% | [6] -13.4%

Cc1cc(N(CCC#N)CCC#N)ccc1/C(N=Nc1ccc([N+](=O)[O-])cc1)=N\NC(=O)c1cc(Cl)ccc1O
inactive: [1] 18.9% | [2] 8.8% | [3] -5% | [4] 6.85% | [5] -26.4% | [6] 9.1%

CCOC(=O)C(CCSC)(CCSC)C(=O)OCC
inactive: [1] -41.4% | [2] -56.7% | [3] -31.7% | [4] 11.8% | [5] 20.4% | [6] -13.1%

COc1ccc(N2C(=O)CCC2=S)cc1
inactive: [1] -5.35% | [2] 8.55% | [3] 6.8% | [4] -4.5% | [5] -7.9% | [6] 15.5%

O=C(O)C1CCCCC1C(=O)Nc1ccc(Cl)c(Cl)c1 (centres undefined)
inactive: [1] 5.75% | [2] 20.1% | [3] -5.65% | [4] -4.15% | [5] 13.6% | [6] -48.1%

CC(C)(C)CP(=S)(CCP(CCP(=S)(CC(C)(C)C)CC(C)(C)C)CCP(=S)(CC(C)(C)C)CC(C)(C)C)CC(C)(C)C
inactive: [1] -0.75% | [2] -14.6% | [3] -18% | [4] 9.6% | [5] 0.65% | [6] -16.1%

CSc1ccc(NC(=O)N(Cc2ccccc2)c2ccccc2)cc1
inactive: [1] 3.75% | [2] 16.9% | [3] 11.9% | [4] -6.4% | [5] 19.2% | [6] 13.8%

CCCN(CCCCC(NC(C)=O)C(=O)NCc1ccccc1)C(=O)NC (centres undefined)
inactive: [1] -26.9% | [2] -27.8% | [3] -13.1% | [4] 17.9% | [5] -18.9% | [6] -14.5%

COc1cc(C)c(O)c(C)c1C
inactive: [1] -1.9% | [2] -4.1% | [3] -6.55% | [4] -30.3% | [5] -13.1% | [6] 8.35%

CC(=O)OC12c3ccccc3C(c3ccccc31)C1C(=O)N(c3ccccc3O)C(=O)C12 (centres undefined)
inactive: [1] -15.8% | [2] -17.4% | [3] -4.15% | [4] 6.2% | [5] -5.4% | [6] 7.7%

CC(=O)NC(CCCNC(=O)OCc1ccccc1)C(=O)NCc1ccccc1 (centres undefined)
inactive: [1] -9.1% | [2] -20.9% | [3] -30% | [4] -1.35% | [5] -16.9% | [6] -36%

O=C(O)CCn1cnc2c(=S)nc[nH]c21
inactive: [1] -23.2% | [2] -23.1% | [3] -28.4% | [4] -3.05% | [5] -54.6% | [6] -16.5%

COc1cc(N2C(=O)CSC2=S)cc(OC)c1OC
inactive: [1] 21.3% | [2] 12.3% | [3] 61.8% | [4] 25.4% | [5] 33.8% | [6] 23.4%

CCSC(C(O)C(O)C(O)C(O)CO)n1cnc2c(SC)ncnc21 (centres undefined)
inactive: [1] 20.1% | [2] -15.3% | [3] 1.05% | [4] -26% | [5] -4.95% | [6] -3.85%

CCOc1ccccc1NC(=O)C1=C(C)NC(C)=C(C(=O)Nc2ccccc2OCC)C1c1ccc([N+](=O)[O-])cc1
inactive: [1] -20.3% | [2] 27.2% | [3] -3% | [4] -4.9% | [5] 30.8% | [6] -7.2%

CN(NC(=O)CCCl)C1=NCCCCN1
inactive: [1] -6.6% | [2] -17.9% | [3] -4.95% | [4] 43.5% | [5] -0.5% | [6] 19.4%

c1ccc(C(=C2CCC2)c2c3ccccc3cc3ccccc23)cc1
inactive: [1] -10.1% | [2] 9.4% | [3] -7% | [4] 5.8% | [5] -17.9% | [6] -20.1%

O=[N+]([O-])c1cc(Cl)cc2c1-c1c(Cl)cc(Cl)cc1C2
inactive: [1] 16.8% | [2] 28.3% | [3] 7.65% | [4] 20.8% | [5] -6.25% | [6] 4.05%

O=C1c2ccccc2C(=O)N1/N=C/c1ccc([N+](=O)[O-])cc1
inactive: [1] -4.4% | [2] -17% | [3] -16.3% | [4] -11.5% | [5] -13.9% | [6] -22.5%

CSc1cccc(NC(=O)/C=C/C(=O)O)c1
inactive: [1] -3.05% | [2] 5.1% | [3] 16.3% | [4] -58.5% | [5] 6.65% | [6] -0.9%

Reference: PubChem BioAssay (NCI)
